For 13 compounds, max response, outcome and Potency results are on record in PubChem BioAssay (NCATS).

For one experiment, the system named is CRL-7250. The experiment in a line: Cytotoxic Profiling of Annotated Libraries Using Quantitative High-Throughput Screening (AID 1296008). For max response: % is set by controls: 0 for no effect and ±100 for the full control effect. Note: nearly all actives have a fitted effect of over 60% in size. Note: potency is the fitted concentration of half-maximal effect. Particulars: Five cell lines viability, CellTiter-Glo ATP luminescence, 48-72 h; max response: hits give low values. The essentials: (§1)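 Cells exposed to compounds for 48 or 72 hr at 37 degrees Celsius. Viability read as ATP-coupled luminescence with CellTiter-Glo after 10 min at room temperature.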
(In general: In ATP-based viability assays light output follows the ATP content of the culture.)

The test system of another experiment is HEK293. The experiment is described as above. To be noted: Five cell lines viability, CellTiter-Glo ATP luminescence, 48-72 h; max response: hits give low values. In outline:
as §1

The subject of experiment [1] is HaCat. The experiment is described as above. To be noted: Five cell lines viability, CellTiter-Glo ATP luminescence, 48-72 h; max response: hits give low values. The essentials: as §1
The subject of a further experiment is KB-3-1. Described as above. Particulars: Five cell lines viability, CellTiter-Glo ATP luminescence, 48-72 h; max response: hits give low values. In outline: as §1
For experiment [2], the system named is NIH3T3. Described as above. Particulars: Five cell lines viability, CellTiter-Glo ATP luminescence, 48-72 h; max response: hits give low values. The essentials:
as §1

Experiment [3] deals with HACAT. In words: qHTS assay to identify novel small-molecules to repurpose for Merkel cell carcinoma treatment (AID 1296009). Note: nearly all actives have a fitted effect of over 60% in size. Particulars: MCC and control cell lines, CellTiter-Glo viability, 72 h; at 44.8 µM (top of the series) unless noted. In outline: (§2)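 Dose-response viability screen; 72 hr exposure at 37 degree celsius; CellTiter-Glo added, 10 min room temperature, luminescence read; RLUs scaled between no-cell and DMSO wells.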
(In general: In qHTS, concentration-response curves come from the screen itself.)

Another experiment relates to HEK293T. The description is as above. Particulars: MCC and control cell lines, CellTiter-Glo viability, 72 h; series mostly up to 44.8 µM. In outline:
as §2

The test system of another experiment is MCC-13. The description is as above. To be noted: MCC and control cell lines, CellTiter-Glo viability, 72 h; series mostly up to 46 µM. In outline: as §2
A further experiment has as its system MCC-26. The description is as above. To be noted: MCC and control cell lines, CellTiter-Glo viability, 72 h; series mostly up to 46 µM. The essentials:
as §2

For a further experiment, the system named is MKL-1. The description is as above. To be noted: MCC and control cell lines, CellTiter-Glo viability, 72 h; series mostly up to 46 µM. The essentials: as §2
Experiment [4] deals with NIH3T3. The experiment is described as above. To be noted: MCC and control cell lines, CellTiter-Glo viability, 72 h; at 44.8 µM (top of the series) unless noted. The essentials:
as §2

The test system of a further experiment is UISO. The description is as above. To be noted: MCC and control cell lines, CellTiter-Glo viability, 72 h; series mostly up to 46 µM. In outline:
as §2

Another experiment relates to MKL-2. Described as above. Particulars: MCC and control cell lines, CellTiter-Glo viability, 72 h; series mostly up to 46 µM. In outline: as §2
A further experiment relates to WaGa. The experiment is described as above. To be noted: MCC and control cell lines, CellTiter-Glo viability, 72 h; series mostly up to 46 µM. In outline: as §2
A further experiment concerns CASKI. The experiment in a line: Primary qHTS to identify gynecologic anti-cancer compounds using libraries of approved drugs and bioactive compounds (AID 1345084). Note: nearly all actives have a fitted effect of over 55% in size. Note: potency is the fitted concentration of half-maximal effect. Particulars: Gynecologic cancer cell panel viability, ATPlite luminescence, 48 h; series mostly up to 57.5 µM. In outline: (§3)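 In this quantitative HTS, cell killing is estimated from loss of ATP-dependent luciferase light. Cells see five compound concentrations over a 48 h exposure.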

For the next experiment, the system named is C33A. Described as above. Particulars: Gynecologic cancer cell panel viability, ATPlite luminescence, 48 h; series mostly up to 57.5 µM. In outline:
as §3

Another experiment relates to Es-2. The experiment is described as above. To be noted: Gynecologic cancer cell panel viability, ATPlite luminescence, 48 h; series mostly up to 57.5 µM. In outline: as §3
Another experiment concerns HeLa. The description is as above. To be noted: Gynecologic cancer cell panel viability, ATPlite luminescence, 48 h; series mostly up to 57.5 µM. In outline:
as §3

The next experiment relates to TAB165. In words: qHTS profiling for inhibitors of Plasmodium falciparum proliferation (AID 504749).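 Note: 0% = DMSO vehicle and full inhibition = artemisinin control; nearly all actives have a fitted effect of over 60% in size.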 To be noted: P. falciparum in erythrocytes, SYBR Green DNA, 72 h; series mostly up to 28.7 µM. The essentials:
(§4)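 Each compound contacts P. falciparum-infected red blood cells for 72 h at 37 C; lysis buffer (Tris, EDTA, saponin, Triton X, SYBR Green I) is added and fluorescence measured next morning; values normalized to controls.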

The subject of another experiment is W2. The experiment is described as above. Particulars: P. falciparum in erythrocytes, SYBR Green DNA, 72 h; series mostly up to 28.7 µM. The essentials: as §4

Inconclusive results are not listed. Some structures have more than one record in an assay (separate samples or runs), and their calls can disagree. Unmarked numbers belong to inactive results. The source made the active and inactive calls. Calls come from the whole dose curve; as a rule, active = well fitted curve in the direction sought with a large enough effect; inconclusive = small, poorly fitted or top-dose-only effect, or another doubt; inactive = no such curve, though single readings can be large; an effect the other way counts as inactive or inconclusive.

Consider `Cn1cc(C=CC(=O)c2cccc(F)c2)cc1C=CC(=O)NO`, for which the max response in the experiment with CRL-7250 was -7.49%. The outcome with HEK293, in the experiment with HaCat [1], with KB-3-1, in the experiment on NIH3T3 [2], in the experiment with HACAT [3] and in the experiment on NIH3T3 [4] was inactive. Also, the Potency result in the experiment on HEK293T, in the experiment with MCC-13, in the experiment with MCC-26, in the experiment with MKL-1 and with UISO was “inactive” throughout.
As for `O=C1NC(O)CCN1[C@@H]1O[C@H](CO)[C@H](O)[C@H]1O` (stereo not given in full), the max response is -71.1% in the experiment with CRL-7250, -3.17% with HEK293, -2.55% in the experiment on KB-3-1 and 1.52% in the experiment with NIH3T3 [2]. Besides, the result with HaCat [1] and in the experiment with HACAT [3] was inactive. Further, the Potency entry with MCC-13, with MCC-26, with MKL-1, with MKL-2, in the experiment with UISO and in the experiment with WaGa was “inactive” each time.
As for `CC[C@H]1OC(=O)[C@H](C)[C@@H](O[C@H]2C[C@@](C)(OC)[C@@H](O)[C@H](C)O2)[C@H](C)[C@@H](O[C@@H]2O[C@@H](C)C[C@H](N(C)C)[C@@H]2O)[C@](C)(O)C[C@@H](C)C(=O)[C@H](C)[C@@H](O)[C@]1(C)O`, the values for the max response with CRL-7250, in the experiment with HEK293 and in the experiment with KB-3-1 were 0.799%, -7.85% and 5.08%, respectively. For the same compound, the call with HaCat [1], with NIH3T3 [2], with HACAT [3] and with NIH3T3 [4] was inactive. For the same compound, the Potency result in the experiment on MCC-13, in the experiment with MCC-26, in the experiment on MKL-1, with MKL-2, in the experiment with UISO and in the experiment with WaGa was “inactive” throughout.
For `N#Cc1cc(NC(=O)Nc2nnc(-c3ccncc3)s2)ccc1-c1cn[nH]c1`, the values for the max response with CRL-7250, with KB-3-1 and in the experiment on NIH3T3 [2] were -3.75%, 0.642% and -2.38%, respectively. In addition, the outcome in the experiment on HEK293, with HaCat [1] and with HACAT [3] was inactive. Also, the Potency entry in the experiment on HEK293T, in the experiment with MCC-13, in the experiment with MCC-26, in the experiment with MKL-1, in the experiment on MKL-2 and in the experiment on UISO was “inactive” throughout. Further, in the experiment on WaGa, the Potency entry was “inactive”.
Consider `Nc1ccc(C(=O)Nc2cccc(-c3nc(N4CCOCC4)c4oc5ncccc5c4n3)c2)cn1`, for which the outcome in the experiment on CRL-7250 and with KB-3-1 was inactive. In addition, the Potency with HEK293 is 3.26 µM (active); in the experiment on KB-3-1 it was 20.6 µM (active); in the experiment on NIH3T3 [2], 2.31 µM (active); in the experiment with CASKI, 14.1 µM (active). In the experiment with HaCat [1], the max response is -11.9%. For the same compound, the Potency result with MCC-13, in the experiment on MCC-26, with MKL-1, with MKL-2 and in the experiment on UISO was “inactive” in each case.
For the compound `CCOC(=O)[C@@H](N)Cc1ccc(-c2cc(O[C@H](c3ccc(Cl)cc3-n3ccc(C)n3)C(F)(F)F)nc(N)n2)cc1`, the max response in the experiment with CRL-7250 is -8.01%; in the experiment with HEK293, -5.12%; in the experiment on HaCat [1], 1.01%; in the experiment on KB-3-1, 6.69%. The compound was called inactive in the experiment on HaCat [1] and in the experiment on HACAT [3]. The Potency result in the experiment with MCC-13, in the experiment on MCC-26, with MKL-1, in the experiment on UISO, in the experiment with WaGa and in the experiment with C33A was “inactive” in each case. Also, the Potency result with CASKI, with Es-2 and in the experiment with HeLa was “inactive” throughout.
As for `CC1(C)O[C@@H]2C[C@H]3[C@@H]4CCC5=CC(=O)C=C[C@]5(C)[C@@H]4[C@@H](O)C[C@]3(C)[C@]2(C(=O)CO)O1`, the max response with CRL-7250 is -21.1%; in the experiment with NIH3T3 [2], -5.4%. The compound was classed as inactive in the experiment on HEK293, in the experiment with HaCat [1], in the experiment on KB-3-1 and in the experiment with HACAT [3]. Moreover, the Potency result in the experiment with HEK293T, in the experiment with MCC-13, in the experiment with MCC-26, in the experiment on MKL-1, with MKL-2 and in the experiment with UISO was “inactive” each time. The Potency result in the experiment on WaGa, in the experiment on C33A, with CASKI, with Es-2 and in the experiment on HeLa was “inactive” each time.
Regarding `Oc1cc2c(cc1O)C1c3ccc(O)c(O)c3OCC1(O)C2` (stereo not given), the max response was 1.81% in the experiment with CRL-7250, 1.47% in the experiment on HEK293 and 7.88% in the experiment with KB-3-1. Further, the outcome in the experiment with HaCat [1], with NIH3T3 [2], in the experiment with HACAT [3] and in the experiment with NIH3T3 [4] was inactive. Moreover, the Potency entry in the experiment on MCC-13, in the experiment with MCC-26, in the experiment on MKL-1, in the experiment on MKL-2, with UISO and with WaGa was “inactive” each time.
As to `COC(=O)C=CC(=O)OC`, the max response with CRL-7250 is -5.16%; with KB-3-1, 7.81%; with NIH3T3 [2], -0.0603%. For the same compound, the compound was called inactive with HEK293, in the experiment on HaCat [1] and in the experiment on HACAT [3]. The Potency result with HEK293T, with MCC-13, with MCC-26, in the experiment on MKL-1, in the experiment with MKL-2 and in the experiment on UISO was “inactive” throughout.
Turning to `CN1C(C(=O)Nc2ccccn2)=C(O)c2sc(Cl)cc2S1(=O)=O`, the outcome in the experiment on CRL-7250, with HEK293, with HaCat [1] and in the experiment with HACAT [3] was inactive. The max response is 3.99% with KB-3-1 and -1.3% in the experiment with NIH3T3 [2]. For the same compound, the Potency result in the experiment on HEK293T, in the experiment with MCC-13, in the experiment on MCC-26, in the experiment with MKL-1, in the experiment on UISO and in the experiment on WaGa was “inactive” each time.
For `C[C@H](O)[C@@H]1C(=O)N2C(C(=O)O)=C(S[C@@H]3CN[C@H](CNS(N)(=O)=O)C3)[C@@H](C)[C@@H]12`, the max response is 4.32% with CRL-7250 and 0.869% in the experiment on HEK293. For the same compound, the compound was called inactive in the experiment with HaCat [1], with KB-3-1, in the experiment on NIH3T3 [2], with HACAT [3] and in the experiment with NIH3T3 [4]. Besides, the Potency result with MCC-13, with MCC-26, in the experiment with MKL-1, in the experiment with MKL-2, in the experiment on UISO and in the experiment on WaGa was “inactive” each time. In addition, the Potency entry with C33A, in the experiment on CASKI, in the experiment with Es-2 and in the experiment with HeLa was “inactive” throughout.
In the case of `Nc1nc2c(c(=O)[nH]1)N(C=O)[C@H](CNc1ccc(C(=O)N[C@@H](CCC(=O)O)C(=O)O)cc1)CN2`, the Potency entry in the experiment on TAB165, in the experiment with W2, with MCC-13, with MCC-26, in the experiment on MKL-1 and with MKL-2 was “inactive” each time. In addition, the Potency entry in the experiment with UISO and in the experiment with WaGa was “inactive” each time. Further, the max response with CRL-7250 was -8.32%; in the experiment on HEK293 it was -23.4%; with KB-3-1, 3.69%. The outcome in the experiment on HaCat [1], with NIH3T3 [2], in the experiment on HACAT [3] and in the experiment on NIH3T3 [4] was inactive.
`COC(=O)[C@@H]1[C@H]2C[C@@H]3c4[nH]c5ccccc5c4CCN3C[C@@H]2CC[C@@H]1O`: the compound was classed as inactive in the experiment with CRL-7250, in the experiment on HEK293, with HaCat [1] and in the experiment on HACAT [3]. Further, the max response in the experiment on KB-3-1 is 1.87%; in the experiment with NIH3T3 [2], -9.61%. Moreover, the Potency result in the experiment with HEK293T, in the experiment on MCC-13, in the experiment with MCC-26, in the experiment on MKL-1, in the experiment with UISO and with WaGa was “inactive” in each case.
